PubChem BioAssay (Tox21)
Inconclusive results are not listed. The source made the active and inactive calls. Unless noted, calls come from the whole dose curve.

How the values were obtained:
[1] = Nuclear factor erythroid 2-related factor 2/antioxidant responsive element (Nrf2/ARE) small molecule agonists: qHTS cell viability counter screen in human keratinocytes (AID 1919968; active = well fitted curve in the direction sought with a large enough effect in the repeat runs; an effect the other way counts as inactive or inconclusive; note: nearly all actives have a fitted effect of over 55% in size)
Procedure, shortened: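 Measured as CellTiter-Fluor fluorescence, this readout tracks cytotoxicity in the same wells as the ARE-luciferase screen. HaCaT reporter cells (1,500/well) received compounds after a 5 h pre-incubation and were exposed for 23 h.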

[2] = Nuclear factor erythroid 2-related factor 2/antioxidant responsive element (Nrf2/ARE) small molecule agonists: luciferase reporter gene qHTS assay in human keratinocytes (AID 1919969); note: nearly all actives have a fitted effect of over 35% in size
[3] = target: Gonadotropin-releasing hormone receptor (Homo sapiens) (UniProt P30968); assay: Human gonadotropin-releasing hormone receptor (GnRHR) small molecule agonists, calcium flux assay in GnRHR-HEK293 cells (AID 1920063); note: nearly all actives have a fitted effect of over 35% in size
Chain of Gonadotropin-releasing hormone receptor (Homo sapiens) (P30968 whole entry, looked up): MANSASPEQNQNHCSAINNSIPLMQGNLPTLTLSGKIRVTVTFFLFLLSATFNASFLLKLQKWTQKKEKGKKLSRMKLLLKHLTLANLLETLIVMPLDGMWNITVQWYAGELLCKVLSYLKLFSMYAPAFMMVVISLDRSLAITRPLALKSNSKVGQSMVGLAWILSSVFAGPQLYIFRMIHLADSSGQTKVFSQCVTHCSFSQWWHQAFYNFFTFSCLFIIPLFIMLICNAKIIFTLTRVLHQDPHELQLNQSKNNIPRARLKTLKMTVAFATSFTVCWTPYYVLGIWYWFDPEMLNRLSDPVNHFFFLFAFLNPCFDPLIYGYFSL
Procedure, shortened: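 Fluorescence kinetics (480 nm excitation, 540 nm emission; 3 min, 1 s steps) report calcium mobilisation in human GnRHR-HEK293 cells in agonist mode. Dye incubation: 1 h, 37 C.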

[4] = target: KiSS-1 receptor (Homo sapiens) (UniProt Q969F8); assay: Human kisspeptin (KISS1R) small molecule agonists, calcium flux assay in KISS1R-HEK293 cells (AID 1920064; active = well fitted curve in the direction sought with a large enough effect in the repeat runs; an effect the other way counts as inactive or inconclusive)
Chain of KiSS-1 receptor (Homo sapiens) (Q969F8 whole entry, looked up): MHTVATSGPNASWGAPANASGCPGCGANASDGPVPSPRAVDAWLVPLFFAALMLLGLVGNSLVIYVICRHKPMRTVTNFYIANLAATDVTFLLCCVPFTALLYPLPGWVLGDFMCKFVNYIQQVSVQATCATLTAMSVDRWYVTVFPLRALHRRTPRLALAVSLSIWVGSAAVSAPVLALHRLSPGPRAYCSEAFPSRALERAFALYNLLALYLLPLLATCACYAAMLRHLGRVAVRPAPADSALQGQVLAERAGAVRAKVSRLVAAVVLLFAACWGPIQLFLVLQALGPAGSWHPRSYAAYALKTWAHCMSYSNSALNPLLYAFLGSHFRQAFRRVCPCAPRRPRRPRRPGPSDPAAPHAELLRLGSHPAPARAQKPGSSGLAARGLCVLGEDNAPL
Procedure, shortened: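 Measures KISS1R agonism through calcium-sensitive dye fluorescence in stably transfected HEK293 cells, read for 3 min after pin-tool compound delivery; 15-point titrations in triplicate.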

[5] = G protein-coupled receptor (GPCR) small molecule agonists, calcium flux assay: HEK293 wild type cell line counter screen (AID 1920065)
Procedure, shortened: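 Readout: fluorescence at 480 nm excitation/540 nm emission, sampled at 1 s intervals for 3 min. Cells had been cultured 18 h, then dye-loaded 1 h at 37 C before compound or ATP addition.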

[6] = p53 small molecule agonists, cell-based qHTS assay with rat liver microsomes (AID 1963578)
Procedure, shortened: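 Quantitative HTS of the Tox21 10K library: p53RE-bla cells, rat liver microsomes plus NADPH at 0.5 mg/mL final each, 16 h at 37 C, beta-lactamase fluorescence detection.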

[7] = p53 small molecule agonists, cell-based qHTS assay with human liver microsomes: qHTS cell viability counter screen (AID 1963579); note: nearly all actives have a fitted effect of over 45% in size
Procedure, shortened: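 Viability of p53RE-bla cells is measured as CellTiter-Glo luminescence following a 16 h, 37 C incubation with compound, liver microsomes from human donors and NADPH.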

[8] = p53 small molecule agonists, cell-based qHTS assay with rat liver microsomes: qHTS cell viability counter screen (AID 1963580); note: nearly all actives have a fitted effect of over 45% in size
Procedure, shortened: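 Viability is assessed in parallel with the p53 reporter read: HCT-116 p53RE-bla cells receive compounds plus rat microsomes and NADPH (0.5 mg/mL final apiece), incubate 16 h at 37 C, and then CellTiter-Glo luminescence is recorded.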

[9] = p53 small molecule agonists, cell-based qHTS assay: qHTS cell viability counter screen (AID 1963581); note: nearly all actives have a fitted effect of over 45% in size
Procedure, shortened: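 In the same plates used for the p53 bla reporter, HCT-116 cells given compounds for 16 h at 37 C received CellTiter-Glo; luminescence was recorded 30 min later at room temperature.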

[10] = p53 small molecule agonists, cell-based qHTS assay (AID 1963582; active = well fitted activation curve with a large enough effect in the signal ratio in the repeat runs, not every such curve was filed as active; the % refers to the signal ratio)
Procedure, shortened: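 Compounds are pin-transferred in DMSO onto p53RE-bla cells and incubated 16 h at 37 C. The B/G FRET beta-lactamase substrate is then applied for 2 h at RT and fluorescence recorded.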

[11] = target: 5-hydroxytryptamine receptor 2A (Homo sapiens) (UniProt P28223); assay: 5-hydroxytryptamine receptor 2A (HTR2A) small molecule antagonists, cell-based qHTS assay (AID 1963586); note: nearly all actives have a fitted effect of over 45% in size
Chain of 5-hydroxytryptamine receptor 2A (Homo sapiens) (P28223 whole entry, looked up): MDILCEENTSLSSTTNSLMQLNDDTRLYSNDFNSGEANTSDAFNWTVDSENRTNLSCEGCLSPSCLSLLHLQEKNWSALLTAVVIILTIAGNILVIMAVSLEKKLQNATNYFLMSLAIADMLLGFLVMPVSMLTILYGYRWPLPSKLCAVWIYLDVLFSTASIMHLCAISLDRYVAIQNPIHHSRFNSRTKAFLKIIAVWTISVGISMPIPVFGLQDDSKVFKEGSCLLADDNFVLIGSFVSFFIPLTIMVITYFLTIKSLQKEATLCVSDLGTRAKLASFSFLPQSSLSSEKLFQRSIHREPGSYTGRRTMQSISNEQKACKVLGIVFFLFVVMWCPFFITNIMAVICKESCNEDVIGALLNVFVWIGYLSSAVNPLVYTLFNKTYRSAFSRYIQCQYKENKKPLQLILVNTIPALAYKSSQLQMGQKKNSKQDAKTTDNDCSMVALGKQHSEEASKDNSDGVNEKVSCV
Procedure, shortened: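 Antagonist-mode intracellular calcium assay: DOI (4 nM) added after 5 min compound pre-incubation at room temperature to dye-loaded HTR2A-CHO cells. Fluorescence followed for 3 min, sampled every second.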

[12] = target: 5-hydroxytryptamine receptor 2A (Homo sapiens) (UniProt P28223); assay: 5-hydroxytryptamine receptor 2A (HTR2A) small molecule agonists, cell-based qHTS assay (AID 1963587); note: nearly all actives have a fitted effect of over 30% in size
Procedure, shortened: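 CHO cells stably expressing human HTR2A, plated 18 h, loaded with calcium dye 1 h at 37 C. Agonist mode: compounds added and intracellular calcium fluorescence recorded kinetically for 2 min at 1 sec intervals.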

[13] = target: Muscarinic acetylcholine receptor M1 (Homo sapiens) (UniProt P11229); assay: Cholinergic receptor muscarinic 1 (CHRM1) small molecule antagonists, cell-based qHTS assay (AID 1963588); note: nearly all actives have a fitted effect of over 40% in size; note: potency is the fitted concentration of half-maximal effect
Chain of Muscarinic acetylcholine receptor M1 (Homo sapiens) (P11229 whole entry, looked up): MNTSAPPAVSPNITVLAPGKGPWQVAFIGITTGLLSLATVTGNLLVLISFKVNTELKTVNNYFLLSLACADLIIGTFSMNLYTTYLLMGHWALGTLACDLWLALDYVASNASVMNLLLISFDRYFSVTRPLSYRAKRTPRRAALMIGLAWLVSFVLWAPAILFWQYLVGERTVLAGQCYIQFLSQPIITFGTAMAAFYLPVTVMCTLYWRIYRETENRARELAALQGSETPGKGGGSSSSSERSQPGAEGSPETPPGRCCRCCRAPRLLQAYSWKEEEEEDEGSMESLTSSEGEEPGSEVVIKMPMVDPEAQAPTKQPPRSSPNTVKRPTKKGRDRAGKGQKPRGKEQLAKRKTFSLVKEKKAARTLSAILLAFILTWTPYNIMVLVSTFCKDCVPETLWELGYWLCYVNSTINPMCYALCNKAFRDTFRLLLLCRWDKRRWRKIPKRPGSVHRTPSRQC
Procedure, shortened: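 CHRM1-CHO calcium-flux assay, antagonist mode. Cells were seeded 18 h, dye-loaded 1 h at 37 C and given compound for 5 min at RT, then acetylcholine was added at 50nM. FDSS fluorescence was read 3 min; 15 concentrations, three runs.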

[14] = target: Muscarinic acetylcholine receptor M1 (Homo sapiens) (UniProt P11229); assay: Cholinergic receptor muscarinic 1 (CHRM1) small molecule agonists, cell-based qHTS assay (AID 1963589); note: nearly all actives have a fitted effect of over 35% in size
Procedure, shortened: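 Each compound was tested at 15 concentrations across three independent runs on dye-loaded CHO cells stably expressing human CHRM1, reading intracellular calcium fluorescence kinetically at 1 sec intervals.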

[15] = cAMP Responsive Elements (CRE) small molecule agonists, cell-based qHTS assay (AID 1963590)
Procedure, shortened: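 Cell line: CRE-bla HEK 293T; medium DMEM/10% dialyzed FBS/0.1 mM NEAA/1 mM pyruvate/25 mM HEPES; 3 h compound exposure; beta-lactamase FRET readout after 2 h substrate loading at RT.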

[16] = cAMP Responsive Elements (CRE) small molecule antagonists, cell-based qHTS assay (AID 1963591; active = well fitted inhibition curve with a large enough effect in the signal ratio in the repeat runs, not every such curve was filed as active; the % refers to the signal ratio)
Procedure, shortened: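 Inhibition of NKH477-driven (0.25 uM final) CRE-beta-lactamase signal in HEK293T cells, 3 h compound exposure at 37 °C, detected by FRET substrate fluorescence.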

[17] = target: Beta-2 adrenergic receptor (Homo sapiens) (UniProt P07550); assay: Adrenergic beta2 receptor (ADRB2) small molecule antagonists, cell-based qHTS assay (AID 1963592); note: nearly all actives have a fitted effect of over 50% in size; note: potency is the fitted concentration of half-maximal effect; for activity change, negative = inhibition: series mostly up to about 92 µM
Chain of Beta-2 adrenergic receptor (Homo sapiens) (P07550 whole entry, looked up): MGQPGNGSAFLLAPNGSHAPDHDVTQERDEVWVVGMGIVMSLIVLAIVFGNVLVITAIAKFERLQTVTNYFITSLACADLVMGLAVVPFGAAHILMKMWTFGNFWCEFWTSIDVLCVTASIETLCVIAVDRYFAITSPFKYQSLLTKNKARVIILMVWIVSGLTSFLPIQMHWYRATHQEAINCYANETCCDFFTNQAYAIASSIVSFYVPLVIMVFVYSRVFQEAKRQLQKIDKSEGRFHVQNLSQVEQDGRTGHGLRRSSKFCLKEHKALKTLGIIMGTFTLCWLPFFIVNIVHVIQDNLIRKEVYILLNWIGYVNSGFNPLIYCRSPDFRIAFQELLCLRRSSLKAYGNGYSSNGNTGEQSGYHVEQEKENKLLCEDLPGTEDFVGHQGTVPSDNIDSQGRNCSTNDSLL
Procedure, shortened: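 Cells (CHO, stable ADRB2 overexpression) incubated 18-20hr at 37C; compounds added from DMSO; agonist mix (1nM isoproterenol, 100uM IBMX, 25uM Ro-20-1724) added; 0.5hr RT; d2-cAMP and anti-cAMP-cryptate added; 1hr RT; 665/615 nm read.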

[18] = target: D(2) dopamine receptor (Homo sapiens) (UniProt P14416); assay: Dopamine D2 receptor (DRD2) small molecule agonists, cell-based qHTS assay (AID 1963594); note: nearly all actives have a fitted effect of over 35% in size
Chain of D(2) dopamine receptor (Homo sapiens) (P14416 whole entry, looked up): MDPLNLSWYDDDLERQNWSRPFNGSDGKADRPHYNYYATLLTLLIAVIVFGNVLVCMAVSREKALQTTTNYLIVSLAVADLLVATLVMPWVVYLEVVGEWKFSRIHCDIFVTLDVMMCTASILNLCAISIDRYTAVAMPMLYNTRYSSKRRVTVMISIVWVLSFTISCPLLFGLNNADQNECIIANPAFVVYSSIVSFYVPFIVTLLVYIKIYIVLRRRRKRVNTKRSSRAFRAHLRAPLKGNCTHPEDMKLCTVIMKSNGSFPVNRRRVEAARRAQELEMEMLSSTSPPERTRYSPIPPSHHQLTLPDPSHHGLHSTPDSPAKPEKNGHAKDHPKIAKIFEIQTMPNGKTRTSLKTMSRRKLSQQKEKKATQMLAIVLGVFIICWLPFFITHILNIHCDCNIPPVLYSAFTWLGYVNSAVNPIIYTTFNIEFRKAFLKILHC
Procedure, shortened: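 HEK293 cells stably expressing human DRD2, pre-treated with PDE inhibitor Ro20-1724 (0.1 mM final) and compound 10 min at room temperature, then stimulated with NKH477 (200nM […]) for 30 min. cAMP read by HTRF (665/620 nm).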

[19] = target: D(2) dopamine receptor (Homo sapiens) (UniProt P14416); assay: Dopamine D2 receptor (DRD2) small molecule antagonists, cell-based qHTS assay (AID 1963595; active = well fitted inhibition curve with a large enough effect in the signal ratio in the repeat runs, with a control signal flat; the % refers to the signal ratio)
Procedure, shortened: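 Antagonist mode in DRD2-HEK293 cells: after compound addition with 0.1 mM Ro20-1724, cells received quinpirole (12 nM) and NKH477 (200 nM) for 30 min at room temperature; HTRF cAMP read after 1 h detection.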

[20] = target: Beta-2 adrenergic receptor (Homo sapiens) (UniProt P07550); assay: Adrenergic beta2 receptor (ADRB2) small molecule agonists, cell-based qHTS assay (AID 1963593);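 note: CHO cells stably overexpressing human ADRB2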
Procedure, shortened: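 CHO cells stably over-expressing ADRB2 were plated overnight at 37C, then dosed with compounds plus a stimulation mix containing 100uM IBMX and 25uM Ro-20-1724 for 0.5hr at room temperature. cAMP was measured by HTRF competition, 1hr.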
% is set by controls: 0 for no effect and ±100 for the full control effect.

C=CCOCC(O)CCl (stereo unspecified)
inactive: Potency [1] | Potency [2] | Potency [3] | Potency [4] | Potency [5] | Potency [6] | Potency [7] | Potency [8] | Potency [9] | Potency [10] | Potency [11] | Potency [12] | Potency [13] | Potency [14] | Potency [15] | Potency [16] | Potency [17] | Potency [18] | Potency [19]

CN1CCN(C(=O)C2CCCCC2)CC1
inactive: Potency [1] | Potency [2] | Potency [3] | Potency [4] | Potency [5] | Potency [6] | Potency [7] | Potency [8] | Potency [9] | Potency [10] | Potency [12] | Potency [13] | Potency [16] | Potency [17] | Potency [20] | Potency [18] | Potency [19]

C[C@@H]1C[C@H]2[C@@H]3C[C@H](F)C4=CC(=O)C(Cl)=C[C@]4(C)[C@@]3(F)[C@@H](O)C[C@]2(C)[C@@]1(O)C(=O)CO
inactive: Potency [1] | Potency [2] | Potency [3] | Potency [4] | Potency [5] | Potency [6] | Potency [7] | Potency [8] | Potency [9] | Potency [10] | Potency [11] | Potency [12] | Potency [13] | Potency [14] | Potency [15] | Potency [16] | Potency [17] | Potency [18] | Potency [19]

O=C(CCCN1CCN(c2ccc(F)cc2)CC1)NC1c2ccccc2CSc2ccccc21 (stereo unspecified)
inactive: Potency [1] | Potency [2] | Potency [3] | Potency [4] | Potency [5] | Potency [6] | Potency [7] | Potency [8] | Potency [9] | Potency [10] | Potency [12] | Potency [14] | Potency [18]
active: Potency [17] 7.5 µM

CC(=O)Oc1ccc2c(c1)CC[C@@H]1[C@@H]2CC[C@]2(C)[C@@H](O)CC[C@@H]12
inactive: Potency [1] | Potency [2] | Potency [3] | Potency [4] | Potency [5] | Potency [6] | Potency [7] | Potency [8] | Potency [9] | Potency [10] | Potency [11] | Potency [12] | Potency [13] | Potency [14] | Potency [16] | Potency [17] | Potency [18] | Potency [19]

CCNC(=O)/C=C/c1cccc(Br)c1
inactive: Potency [1] | Potency [2] | Potency [3] | Potency [4] | Potency [5] | Potency [6] | Potency [7] | Potency [8] | Potency [9] | Potency [10] | Potency [12] | Potency [13] | Potency [14] | Potency [16] | Potency [17] | Potency [18] | Potency [19]

Cn1ccc2cc3c(cc21)CCN3C(=O)Nc1cccnc1
inactive: activity change, negative = cytotoxicity [1] 3.31% [at 19 µM] | activity, positive = activation [2] 26.3% [at 19 µM] | activity change [3] -0.165% [at 11.8 µM, hits give high values] | activation [4] -2.7% [at 15.8 µM] | activation [5] 0.454% [at 11.8 µM] | activation [6] -2.12% [at 13.6 µM] | activity change, negative = cytotoxicity [7] -7.75% [at 13.5 µM] | activity change, negative = cytotoxicity [8] -3.54% [at 13.5 µM] | activity change, negative = cytotoxicity [9] -10.9% [at 13.5 µM] | activation [10] -0.168% [at 13.5 µM] | activation [12] -6.77% [at 15.9 µM] | activity, negative = inhibition [13] 8.54% [at 12.6 µM] | activation [14] -0.375% [at 15.8 µM] | activation [15] 13.1% [at 19 µM] | activity change, negative = inhibition [16] 0.0268% [at 18.9 µM] | activity change, negative = inhibition [17] 0.687% [at 19 µM] | activation [20] -9.02% [at 19 µM] | activity change, negative = inhibition [19] -0.697% [at 18.9 µM]

CC1CC(=O)NN=C1c1ccc(NCC(C)(C)NCC(O)COc2cc(Cl)ccc2C#N)cc1 (stereo unspecified)
inactive: Potency [1] | Potency [2] | Potency [3] | Potency [4] | Potency [5] | Potency [6] | Potency [7] | Potency [8] | Potency [9] | Potency [10] | Potency [11] | Potency [12] | Potency [13] | Potency [14] | Potency [19]
active: Potency [17] 5.31 µM

CC1(C)C(=O)NC(=O)N1CO
inactive: Potency [1] | Potency [2] | Potency [3] | Potency [4] | Potency [5] | Potency [6] | Potency [7] | Potency [8] | Potency [9] | Potency [10] | Potency [11] | Potency [13] | Potency [14] | Potency [15] | Potency [16] | Potency [17] | Potency [20] | Potency [18] | Potency [19]

COc1cc(C(=O)OCCCN2CCCN(CCCOC(=O)c3cc(OC)c(OC)c(OC)c3)CC2)cc(OC)c1OC
active: Potency [13] 7.29 µM
inactive: Potency [1] | Potency [2] | Potency [3] | Potency [4] | Potency [5] | Potency [6] | Potency [7] | Potency [8] | Potency [9] | Potency [10] | Potency [11] | Potency [14] | Potency [15] | Potency [17] | Potency [18] | Potency [19]

C/C=C/C(=O)C1=C(C)CCCC1(C)C
inactive: Potency [1] | Potency [2] | Potency [3] | Potency [4] | Potency [5] | Potency [6] | Potency [7] | Potency [8] | Potency [9] | Potency [10] | Potency [12] | Potency [13] | Potency [14] | Potency [15] | Potency [16] | Potency [17] | Potency [18] | Potency [19]

C=CC(=O)[O-].C=CC(=O)[O-].[Zn+2]
inactive: Potency [1] | Potency [2] | Potency [3] | Potency [4] | Potency [5] | Potency [6] | Potency [7] | Potency [8] | Potency [9] | Potency [10] | Potency [12] | Potency [13] | Potency [15] | Potency [16] | Potency [17] | Potency [20] | Potency [18] | Potency [19]

CO/N=C(/C(=O)N[C@@H]1C(=O)N2C(C(=O)OCOC(=O)C(C)(C)C)=C(C)CS[C@H]12)c1csc(N)n1
inactive: Potency [1] | Potency [2] | Potency [3] | Potency [4] | Potency [5] | Potency [6] | Potency [7] | Potency [8] | Potency [9] | Potency [10] | Potency [11] | Potency [12] | Potency [13] | Potency [14] | Potency [17] | Potency [18] | Potency [19]

O=C1OC(=O)c2cc(Oc3ccc4c(c3)C(=O)OC4=O)ccc21
inactive: Potency [1] | Potency [2] | Potency [3] | Potency [4] | Potency [5] | Potency [6] | Potency [7] | Potency [8] | Potency [9] | Potency [10] | Potency [11] | Potency [12] | Potency [13] | Potency [14] | Potency [15] | Potency [16] | Potency [17] | Potency [18] | Potency [19]
